# Source: PubChem BioAssay
# Target: NADPH oxidase 5 (Homo sapiens) (UniProt Q96PH1)
# Experiment: compounds shifting NOX5 Amplex Red fluorescence – cell-based, HEK293-NOX5, NOX inhibitor project, primary screen (AID 1161)
# Details: HEK293-NOX5, ionomycin, 45 min, higher = more signal
# Sequence of NADPH oxidase 5 (Homo sapiens) (Q96PH1 whole entry, looked up): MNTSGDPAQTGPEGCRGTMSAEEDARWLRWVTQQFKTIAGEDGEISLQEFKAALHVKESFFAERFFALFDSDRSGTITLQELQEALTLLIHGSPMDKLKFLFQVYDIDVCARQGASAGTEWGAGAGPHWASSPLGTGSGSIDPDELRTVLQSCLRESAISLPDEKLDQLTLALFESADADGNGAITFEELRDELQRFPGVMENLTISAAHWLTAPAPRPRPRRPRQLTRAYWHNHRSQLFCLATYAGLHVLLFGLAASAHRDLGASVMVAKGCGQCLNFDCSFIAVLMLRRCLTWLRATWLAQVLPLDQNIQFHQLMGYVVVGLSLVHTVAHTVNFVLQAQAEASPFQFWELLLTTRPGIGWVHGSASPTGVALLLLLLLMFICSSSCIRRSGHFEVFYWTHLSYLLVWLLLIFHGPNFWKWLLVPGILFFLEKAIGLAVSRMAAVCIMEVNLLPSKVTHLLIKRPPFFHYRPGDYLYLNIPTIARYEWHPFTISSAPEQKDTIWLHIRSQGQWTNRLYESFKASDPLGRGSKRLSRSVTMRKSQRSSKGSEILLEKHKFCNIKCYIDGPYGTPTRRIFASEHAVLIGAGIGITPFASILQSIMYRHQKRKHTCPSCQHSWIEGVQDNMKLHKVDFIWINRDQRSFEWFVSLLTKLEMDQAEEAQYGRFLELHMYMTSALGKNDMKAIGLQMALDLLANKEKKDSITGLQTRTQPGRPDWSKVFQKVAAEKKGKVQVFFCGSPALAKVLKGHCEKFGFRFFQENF
row,Compound,z-score
1,C=CCN1C(=O)[C@]2(O[C@H](CCO)[C@@H]([Si](C)(C)c3ccc(OC)cc3)[C@@H]2C)c2cc(N3C(=O)c4cccc5cccc3c45)ccc21,0.0361
2,O=C(NCc1ccccc1)[C@@]1(CCS(=O)(=O)c2ccccc2)N=C(c2ccc(OCCCO)cc2)O[C@H]1c1ccccc1,1.33
3,CC(C)C(=C=CC[C@@H](O)c1ccccc1OCCO)CCO,-2.06
4,O=C(NCC(F)(F)F)[C@@H]1c2ccccc2C(=O)N(C2CCCCC2)[C@H]1c1ccc(CO)cc1,0.211
5,CN1C(=O)C2C=CC(C(O)c3cccs3)N(Nc3ccccc3)C2C1=O (stereo not drawn),-3.11
6,COc1cc2c(cc1O)C(C1CC1)N(Cc1cc3c(cc1Br)OCO3)CC2 (stereo not drawn),-4.81
7,COCCOC(=O)N1C(=O)[C@@]2(c3cc(C#CCCO)ccc31)[C@H](c1ccc(OCCO)cc1)N1[C@H](c3ccccc3)[C@H](c3ccccc3)OC(=O)[C@H]1[C@@H]2C(=O)N1CCN(c2ncccn2)CC1,1.32
8,O=C1O[C@H](c2ccccc2)[C@H](c2ccccc2)N2[C@H]1[C@@H](C(=O)NC[C@H](O)c1ccccc1)[C@]1(C(=O)Nc3ccccc31)[C@H]2c1ccc(OCCO)cc1,1.34
9,O=C1c2ccccc2[C@](Cc2ccccc2I)(C(=O)NC2CC2)[C@H](c2ccc(CO)cc2)N1C1CCCCC1,2.45
10,CC(=O)NCCCC[C@@H]1NC(=O)[C@@H]2C[C@H](C(=O)NCCCCCCNC(=O)CS)[C@H](c3cccc(OCCO)c3)N2C1=O,0.303
11,COCCOC(=O)N1C(=O)[C@@]2(c3cc(C#CC4=CCCCC4)ccc31)[C@H](C(=O)N1CCc3cc(OC)c(OC)cc3C1)[C@H]1C(=O)O[C@H](c3ccccc3)[C@H](c3ccccc3)N1[C@@H]2c1ccc(OCCO)cc1,0.669
12,COCCOC(=O)N1C(=O)[C@@]2(c3cc(C#CC4=CCCCC4)ccc31)[C@H](C(=O)Nc1nc3ccccc3s1)[C@H]1C(=O)O[C@H](c3ccccc3)[C@H](c3ccccc3)N1[C@@H]2c1ccccc1OCCO,-1.83
13,COc1ccc(C(O)C2C=CC3C(=O)N(c4ccccc4)C(=O)C3N2Nc2ccc(C(C)C)cc2)cc1OCc1ccccc1 (stereo not drawn),-1.22
